Screening results (PubChem)
A selection: hits, their analogues and other compounds. The true share with any hit is near 6.8%.
C diff growth = blocks growth of Clostridium difficile | Clostridium difficile clinical isolate growth, OD600, 24 h; stronger effect = lower value | growth activity, negative = inhibition, % at 16 µg/mL (by protocol) | hit rate 0.25% among 86,000;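 active means mean growth activity at or below -80% and every replicate also at or below -80%; inconclusive means mean at or below -80% but some replicate above -80%; inactive means mean growth activity above -80%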;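 further: 0% = DMSO wells and -100% = levofloxacin 16 µg/mL wells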
Tcruzi prolif = inhibitors of T. cruzi proliferation. T. cruzi beta-gal in NIH3T3, GalScreen luminescence, 90 h. inhibition, % at 8.34 µM. hit rate 5.9% among 77,000. AID 624255;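 active means mean inhibition above about 93%, with at least 55% of replicates each passing it, limit read from the data, passing the limit was not always enough; inconclusive means only one of those two conditions holds; inactive means neither condition holds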
Pf Dd2 growth = P. falciparum Dd2 growth inhibition; hit rate 2.3% among 94,000; activity change, % at 10 µM; AID 1159554; SYBR Green, 72 h; stronger effect = lower value; in the data active means activity change below about -80%; inconclusive means no clear call, values can overlap the other calls
Numbers without * were called inactive; ! = repeats disagree.

Results for O=C(Nc1ccccc1F)N[C@@H]1CC[C@H](CCNC(=O)C2CCOCC2)O[C@H]1CO ?
C diff growth: 0; Tcruzi prolif: 26; Pf Dd2 growth: 6

Results for COc1ccc2c3c([nH]c2c1)[C@H](CO)N(S(C)(=O)=O)CC31CCN(C(=O)Nc2ccccc2)CC1 ?
C diff growth: 0; Pf Dd2 growth: -83*

What do the screens show for `COc1ccc2c3c([nH]c2c1)[C@H](CO)N(C(C)=O)CC31CCN(C(=O)Nc2ccccc2F)CC1`?
C diff growth: -2; Pf Dd2 growth: -89*

How did COc1ccc(S(=O)(=O)Nc2ccc3c(c2)C(=O)N([C@H](C)CO)C[C@H](C)[C@@H](CN(C)C(=O)c2ccccc2)OCCCC[C@H](C)O3)cc1 do in these assays?
C diff growth: 7; Tcruzi prolif: -1; Pf Dd2 growth: -10

What do the screens show for `C[C@@H]1CN([C@H](C)CO)C(=O)c2cc(NS(=O)(=O)c3cccs3)ccc2O[C@@H](C)CCCCO[C@H]1CN(C)S(=O)(=O)c1ccccc1`?
C diff growth: -30; Pf Dd2 growth: -19

Results for C[C@H]1CN([C@@H](C)CO)C(=O)c2cc(C#CCN(C)C)cnc2O[C@H]1CN(C)Cc1ccc(-c2ccccc2)cc1 ?
C diff growth: 16; Tcruzi prolif: 79

Results for CCC(=O)N[C@H]1C=C[C@@H](CC(=O)NCCN2CCCCC2)O[C@H]1CO ?
C diff growth: 0; Tcruzi prolif: -44; Pf Dd2 growth: 31

How did C[C@@H]1CN([C@@H](C)CO)C(=O)Cc2cc(NC(=O)CCCN(C)C)ccc2O[C@H]1CN(C)Cc1ccc(C(=O)Nc2ccccc2N)cc1 do in these assays?
C diff growth: -6; Pf Dd2 growth: -12

How did Cc1ccc(S(=O)(=O)N[C@@H]2CC[C@H](CCn3cc(C(C)C)nn3)O[C@H]2CO)cc1 do in these assays?
C diff growth: -3; Tcruzi prolif: 65; Pf Dd2 growth: -30

How did C[C@H]1CCCCO[C@H](CN(C)C(=O)CCC(F)(F)F)[C@@H](C)CN([C@@H](C)CO)C(=O)c2cc(NS(C)(=O)=O)ccc2O1 do in these assays?
C diff growth: 0; Tcruzi prolif: 30; Pf Dd2 growth: 15

How did COc1ccccc1-c1cn(CC[C@H]2CC[C@@H](NC(=O)c3cnccn3)[C@H](CO)O2)nn1 do in these assays?
C diff growth: -2; Tcruzi prolif: 1; Pf Dd2 growth: 7

How did C[C@@H](NC(=O)C[C@H]1C[C@@H]2c3cc(NS(=O)(=O)c4ccc(F)cc4)ccc3O[C@@H]2[C@H](CO)O1)c1ccccc1 do in these assays?
C diff growth: -10; Tcruzi prolif: 64; Pf Dd2 growth: -99*

How did N#C[C@@H]1[C@H](c2ccccc2-c2cccc(F)c2)[C@H](CO)N1C(=O)NC1CCCC1 do in these assays?
C diff growth: 4; Pf Dd2 growth: -79

How did C[C@H](CO)N1C[C@H](C)[C@@H](CN(C)CC2CC2)Oc2ccc(NC(=O)c3ccncc3)cc2CC1=O do in these assays?
C diff growth: 1; Tcruzi prolif: -8; Pf Dd2 growth: -5

What do the screens show for `C[C@@H]1CCCCO[C@H](CN(C)C(=O)Nc2cccc3ccccc23)[C@H](C)CN([C@@H](C)CO)C(=O)c2cc(NC(=O)Nc3cccc4ccccc34)ccc2O1`?
Tcruzi prolif: 38; Pf Dd2 growth: -22

Results for COc1ccc(CN(C)C[C@H]2Oc3c(NC(=O)Nc4ccc(C(F)(F)F)cc4)cccc3C(=O)N([C@@H](C)CO)C[C@H]2C)cc1 ?
C diff growth: -101*; Pf Dd2 growth: -21

Results for COc1ccc(NC(=O)N2CCCCN3[C@H](CO)[C@H](c4ccc(C#CCC(C)C)cc4)[C@H]3C2)cc1 ?
C diff growth: 33; Tcruzi prolif: 60; Pf Dd2 growth: -55

Results for CCC(=O)NC[C@H]1N[C@H](CO)[C@@H]1c1ccc(-c2cccc(C#N)c2)cc1 ?
C diff growth: 5; Tcruzi prolif: 7; Pf Dd2 growth: -20

Results for Cc1ccc(S(=O)(=O)N(C)C[C@@H]2OCCCC[C@@H](C)Oc3ccc(NS(=O)(=O)c4ccccc4)cc3C(=O)N([C@H](C)CO)C[C@H]2C)cc1 ?
C diff growth: 10; Tcruzi prolif: 102; Pf Dd2 growth: -65

Results for O=C(C1CC1)N1CC2(C1)[C@@H](c1ccccc1)[C@@H](CO)N2Cc1ccccc1F ?
C diff growth: -2; Pf Dd2 growth: -43

What do the screens show for `O=C(C[C@@H]1C=C[C@@H](NC(=O)C2CCOCC2)[C@@H](CO)O1)Nc1ccccc1`?
C diff growth: -3; Pf Dd2 growth: 40

How did O=C(NC[C@@H]1CC[C@@H]2[C@@H](CN2Cc2cccc(Cl)c2)O1)C1CCC1 do in these assays?
C diff growth: -2; Pf Dd2 growth: 6

What do the screens show for `CC(C)NC(=O)N1[C@H](CO)[C@@H](c2ccccc2)C12CN(Cc1ccc(Cl)cc1)C2`?
C diff growth: 5; Pf Dd2 growth: -88*

Results for C[C@@H]1CN([C@H](C)CO)C(=O)Cc2cc(NC(=O)c3ccncc3)ccc2O[C@@H]1CN(C)S(=O)(=O)c1cccs1 ?
C diff growth: -1; Tcruzi prolif: 13; Pf Dd2 growth: 6

What do the screens show for `COc1ccc2c3c([nH]c2c1)[C@H](CO)N(Cc1ccncc1)CC31CCN(Cc2ccc(-c3ccccn3)cc2)CC1`?
C diff growth: -1; Pf Dd2 growth: -89*

How did C[C@@H]1CN([C@H](C)CO)C(=O)c2cc(NS(C)(=O)=O)ccc2O[C@@H]1CN(C)C(=O)Nc1ccc(F)cc1 do in these assays?
C diff growth: 0; Tcruzi prolif: 37; Pf Dd2 growth: 19

What do the screens show for `O=C(C[C@@H]1C[C@@H]2c3cc(NC(=O)Nc4ccccc4)ccc3O[C@@H]2[C@@H](CO)O1)NCc1cccc(F)c1`?
C diff growth: -5; Tcruzi prolif: 49; Pf Dd2 growth: -21

How did O=C(C[C@@H]1CC[C@@H]2[C@H](COC[C@@H](O)CN2Cc2cccc(Cl)c2)O1)Nc1nccs1 do in these assays?
C diff growth: -2; Tcruzi prolif: 72; Pf Dd2 growth: -42

What do the screens show for `CNC(=O)C[C@H]1CC[C@H]2[C@H](COc3ccc(NC(=O)Cc4cccs4)cc3C(=O)N2C)O1`?
C diff growth: 0; Tcruzi prolif: 11; Pf Dd2 growth: 6

How did Cc1ccc(S(=O)(=O)Nc2ccc3c(c2)CC(=O)N([C@H](C)CO)C[C@H](C)[C@H](CN(C)Cc2ccc(C(=O)Nc4ccccc4N)cc2)O3)cc1 do in these assays?
C diff growth: -5; Tcruzi prolif: 76; Pf Dd2 growth: -88*

How did N#Cc1ccc(-c2ccc3c(c2)[C@@H]2[C@@H](CCN2S(=O)(=O)c2ccccc2F)[C@@H](CO)N3)cc1 do in these assays?
C diff growth: -2; Tcruzi prolif: 32; Pf Dd2 growth: 12

What do the screens show for `COCC#Cc1ccc2c(c1)O[C@H](CN(C)C)[C@@H](C)CN([C@H](C)CO)S2(=O)=O`?
C diff growth: 1; Tcruzi prolif: 0; Pf Dd2 growth: 26

How did COc1ccc(CN(C)C[C@H]2Oc3c(NC(=O)CCCCCC(=O)Nc4ccccc4N)cccc3C(=O)N([C@@H](C)CO)C[C@@H]2C)cc1 do in these assays?
C diff growth: -13; Pf Dd2 growth: -94*
